CYP2C19 inh = human CYP2C19 inhibition | CYP2C19 Supersomes, luciferin-H EGE luminescence, 30 min | inhibition, % at 5 µM | 96,000 tested, 21% active | AID 778;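 active = CYP2C19 inhibition above a set limit at 5 µM in the primary screen, cut at about 50% in these data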;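 note: plate controls were negative control wells for no effect and 2.5 mM tranylcypromine positive control for full effect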
Target sequence (P33261 whole entry, looked up): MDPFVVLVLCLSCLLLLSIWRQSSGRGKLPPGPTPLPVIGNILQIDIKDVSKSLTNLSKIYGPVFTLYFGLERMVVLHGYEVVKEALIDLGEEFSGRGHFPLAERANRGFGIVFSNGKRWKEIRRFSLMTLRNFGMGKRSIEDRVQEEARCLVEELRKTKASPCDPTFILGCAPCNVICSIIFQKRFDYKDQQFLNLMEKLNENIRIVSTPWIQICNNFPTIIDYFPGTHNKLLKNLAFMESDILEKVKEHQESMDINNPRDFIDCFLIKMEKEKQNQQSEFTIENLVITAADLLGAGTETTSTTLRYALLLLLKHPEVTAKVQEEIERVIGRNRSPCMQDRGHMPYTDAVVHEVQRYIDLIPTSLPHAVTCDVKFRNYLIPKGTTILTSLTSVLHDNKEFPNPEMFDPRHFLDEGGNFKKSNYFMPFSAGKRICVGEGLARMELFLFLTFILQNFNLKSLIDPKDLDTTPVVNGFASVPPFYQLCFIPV
PostGolgi yeast = growth inhibition of a yeast mutant, post-Golgi transport screen; AID 739; post-Golgi transport phenotypic cell assay; inhibition, % at 10 µM; 98,000 tested, 0.9% active;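 note: yeast cells grown in 1536-well plates; yeast grown about 18 h at 30C before absorbance read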
PostGolgi ctrl = growth of the yeast control strain, post-Golgi counter-screen | 98,000 tested, 5% active | inhibition, % at 10 µM | efflux-deficient yeast background strain, growth absorbance A615, 16 h
CYP2C9 inhib = human CYP2C9 inhibition; inhibition, % at 5 µM; CYP2C9 Supersomes, luciferin-H conversion, luminescence; P11712; 96,000 tested, 20% active;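 active = blocking of liver enzyme CYP2C9 beyond about 50% at 5 µM, limit read from the data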
CYP2C19 activ = cytochrome P450 2C19 (human) activation; recombinant CYP2C19, luciferin-H EGE luminescence; hits give high values; 0 = fully inhibited enzyme, 1 = untreated enzyme; activation factor at 5 µM; 96,000 tested, under 10 active; AID 1025;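 active = activation factor of at least 2 at 5 µM in the primary screen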;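 note: 0 = wells with 2.5 mM tranylcypromine and 1 = vehicle-only wells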
CYP2C9 act = CYP2C9 (human) activation | recombinant CYP2C9, luciferin-H conversion, luminescence; hits give high values; factor 1 = untreated enzyme, 0 = blocked | activation factor at 5 µM | 96,000 tested, 1.4% active;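 active = activation factor of 2 or more for CYP2C9 at a 5 µM dose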;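 note: 0 = sulfaphenazole-blocked wells and 1 = vehicle-only wells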
The depositor's hits bear a star; / = not tested or not shown. Shown are actives, neighbours in structure and some others; about 32% of the full set was active somewhere. Cut-off read from the data, not from the text of the source, unless noted: active = inhibition above about 30%; inactive = the rest.

SMILES | CYP2C19 inh | PostGolgi yeast | PostGolgi ctrl | CYP2C9 inhib | CYP2C19 activ | CYP2C9 act
CC(NC(=O)C1CC2CCCC(C1)C2=O)c1ccccc1 (stereo unspecified) | 10 | 0 | 9 | -9 | 0.9 | 1.1
COc1ccc2c(c1)c(=O)oc1cc(OCC(=O)N3CCCC(C)C3)ccc12 (stereo unspecified) | 99* | 5 | 59* | 44 | 0 | 0.6
COC(=O)Cn1c(=O)sc2ccccc21 | 3 | 7 | -7 | -11 | 1 | 1.1
Cc1cccc(Cn2c(=O)n(Cc3ccco3)c(=O)c3ccccc32)c1 | 9 | -3 | 20 | 62* | 0.9 | 0.4
CCOC(=O)N1CCC(NC(=O)Cn2nc(-c3ccccc3)ccc2=O)CC1 | 4 | 1 | 1 | -4 | 1 | 1
O=C(CCS(=O)(=O)Cc1ccc(Cl)cc1)NCCCN1CCN(c2ccccc2F)CC1 | 22 | -1 | -1 | 17 | 0.8 | 0.8
COC(C(=O)Nc1cccc(F)c1)c1ccccc1 (stereo unspecified) | 50* | 10 | 9 | 23 | 0.5 | 0.8
COCCSc1nnc(-c2cnccn2)o1 | -5 | -3 | 11 | 17 | 1.1 | 0.8
O=C(Nc1cccc(-c2nnc(-c3ccco3)o2)c1)C(c1ccccc1)c1ccccc1 | 83* | -4 | 13 | 98* | 0.2 | 0
CC1CCN(C(=O)Cn2nc(C(F)(F)F)c3c2CCCC3)CC1 | 15 | -5 | 15 | -4 | 0.8 | 1
CCCCC(=O)Nc1nc2ccc3nc(C)sc3c2s1 | / | 1 | 45* | / | / | /
Cn1c(=O)n(CC(N)=O)c2ccccc21 | -12 | 3 | 21 | -23 | 1.1 | 1.2
Cc1ccccc1C(=O)N1CCC(C(N)=O)CC1 | 0 | 8 | 2 | 8 | 1 | 0.9
COc1cc2cc(CN(CCN3CCCC3)C(=O)Nc3ccc(F)cc3)c(=O)[nH]c2cc1OC | -10 | 2 | 2 | 2 | 1.1 | 1
O=C(CCc1ccccc1)Nc1ccc(NC(=O)c2ccco2)cc1 | 71* | 6 | 12 | 82* | 0.3 | 0.2
O=C(c1ccco1)N1CCN(S(=O)(=O)c2ccc3c(c2)CCN3C(=O)C2CC2)CC1 | 69* | 18 | -1 | 26 | 0.3 | 0.7
O=C(O)C1CCN(C(=O)c2ccc(Cl)cc2)CC1 | -2 | -4 | 2 | -17 | 1 | 1.2
Clc1ccc(SCCCCn2cncn2)cc1 | 98* | 5 | -7 | 76* | 0 | 0.2
CC(Sc1nc(-c2ccccc2)cc(C(F)(F)F)n1)C(=O)N1CCCCC1 (stereo unspecified) | 47 | 13 | 4 | 58* | 0.5 | 0.4
CC1=C(C(=O)Nc2ccccn2)C(c2cccnc2)n2nnnc2N1 (stereo unspecified) | 2 | 6 | 7 | 4 | 1 | 1
CN(Cc1ccccc1)Cc1c[nH]c2ccccc12 | 88* | -3 | 0 | 4 | 0.1 | 1
O=c1c2ccccc2nnn1CSc1nnc2sc3ccccc3n12 | 20 | 0 | 2 | -74 | 0.8 | 1.7
Cc1ccc(Cl)cc1NC(=O)CCC(=O)Nc1cc(Cl)ccc1C | -23 | 0 | 1 | 14 | 1.2 | 0.9
C=CCN=C(NC#N)SCCc1ccccc1 | 93* | 2 | 5 | 52* | 0.1 | 0.5
CCOc1ccc(C(C)=O)cc1CN1C(=O)NC2(CCCCC2C)C1=O (stereo unspecified) | 34 | -1 | -1 | 15 | 0.7 | 0.8
SMILES | CYP2C19 inh | PostGolgi yeast | PostGolgi ctrl | CYP2C9 inhib | CYP2C19 activ | CYP2C9 act
CCCOc1ccccc1C1CC(=O)Nc2cc3c(cc21)OCCO3 (stereo unspecified) | / | -2 | 26 | / | / | /
CCOC(=O)c1c(NC(=O)c2cccs2)sc2c1CCC2 | 20 | / | / | 23 | 0.8 | 0.8
COc1cccc(-n2c(SCC(N)=O)nnc2-c2c[nH]c3ccccc23)c1 | 89* | 1 | -7 | 31 | 0.1 | 0.7
O=C(CN1C(=O)c2ccccc2C1=O)N1CCN(c2ccccn2)CC1 | 2 | -8 | -12 | -1 | 1 | 1
CCOC(=O)N1CCN(C(=O)c2ccc3c(c2)sc2nc(-c4ccc(OC)cc4)cn23)CC1 | 39 | 1 | 11 | 45 | 0.6 | 0.6
COc1ccc(S(=O)(=O)NCCSCc2cccc(C)c2)cc1Br | 48 | 0 | 37* | -108 | 0.5 | 2.1*
CC(C)N(C(=O)N1CCC(c2nc(-c3ccncc3)no2)CC1)C(C)C | 66* | -1 | 12 | 28 | 0.3 | 0.7
NCCCN1CCOCC1 | 5 | -3 | -1 | -3 | 1 | 1
COC(=O)c1ccc(CNC(=O)COc2ccccc2Br)o1 | 71* | 0 | 13 | 2 | 0.3 | 1
CCOc1cc(-c2nc3ccccn3c2NCC2CCCO2)ccc1O (stereo unspecified) | 37 | 7 | 3 | 75* | 0.6 | 0.2
CCCc1ccc(OCC(=O)O)cc1 | -3 | 0 | 2 | 4 | 1 | 1
O=C(OCC(=O)N1c2ccccc2Sc2ccccc21)C1CC(=O)N(Cc2ccco2)C1 (stereo unspecified) | 70* | 6 | 2 | 89* | 0.3 | 0.1
CC(C)(C)NC(=O)NC(=O)COC(=O)C1CC(=O)N(Cc2ccccc2)C1 (stereo unspecified) | 36 | -2 | -8 | 33 | 0.6 | 0.7
CSc1cccc(NC(=O)COc2cccc3ccccc23)c1 | 30 | -3 | 7 | -121 | 0.7 | 2.2*
COc1ccc(OC)c2[nH]c(=O)c(CCNC(=O)C3CCCCC3)cc12 | 31 | 13 | 6 | -144 | 0.7 | 2.4*
COc1ccc(-c2nc(CSCC(=O)NCCC3=CCCCC3)c(C)o2)cc1OC | 60* | -8 | 19 | 46 | 0.4 | 0.5
O=C(CCN1CCCCC1)c1ccc2c(c1)OCO2 | 8 | -7 | 12 | -2 | 0.9 | 1
O=C(Nc1c(-c2ccccc2)nc2sccn12)c1ccccc1 | 79* | 26 | -1 | 74* | 0.2 | 0.3
O=C(Nc1ccccc1C(=O)NC(Cc1ccccc1)C(=O)NC1CCCCCC1)c1ccccc1 (stereo unspecified) | 45 | 2 | 12 | 71* | 0.6 | 0.3
O=C(O)c1cccc(S(=O)(=O)N2CCOCC2)c1 | -16 | 15 | 16 | -5 | 1.2 | 1
O=C(Nc1cccc(F)c1)N1CC=C(c2ccc(Cl)cc2)CC1 | 96* | 22 | 41* | 96* | 0 | 0

High-throughput results as filed in PubChem BioAssay.
